About 8,800 targets were measured; listed, in parts, are those with a hit and a random draw of the rest. About 0.5% of all pairs of compound and target were hits.
Key:
Assay in all cases: log2 fold change, soluble protein after heating vs DMSO (PISA); higher = thermal stabilisation; K562 lysate, 10 uM; active = over 0.2 and 3.5 SD of the protein, either way, in both replicates (recomputed)
vemurafenib = compound: CCCS(=O)(=O)Nc1ccc(F)c(C(=O)c2c[nH]c3ncc(-c4ccc(Cl)cc4)cc23)c1F [vemurafenib]
How it was run: (§1)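 Thermal stability, expressed as log-two fold change relative to solvent controls, is given from duplicates. Crude K562 extract in PBS pH 7.4 with 1 mM MgCl2, at 1 mg/mL protein, was treated with 10 μM compound for 30 min and heated in aliquots for 3 min across 48°C-58°C. After pooling, adjustment to 0.5% NP-40 at 4°C and centrifugation at 21,000xg for 90 min, supernatant protein was measured by TMTpro 16plex LC-MS/MS with channel sums equalised.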

[1] = compound: CCCS(=O)(=O)Nc1ccc(F)c(C(=O)c2c[nH]c3ncc(Cl)cc23)c1F
How it was run: as §1

[2] = compound: CC[C@@H]1C(=O)N(C)c2cnc(Nc3ccc(C(=O)NC4CCN(C)CC4)cc3OC)nc2N1C1CCCC1
How it was run: as §1

volasertib = compound: CC[C@@H]1C(=O)N(C)c2cnc(Nc3ccc(C(=O)N[C@H]4CC[C@H](N5CCN(CC6CC6)CC5)CC4)cc3OC)nc2N1C(C)C [volasertib]
How it was run: as §1

saracatinib = compound: CN1CCN(CCOc2cc(OC3CCOCC3)c3c(Nc4c(Cl)ccc5c4OCO5)ncnc3c2)CC1 [saracatinib]
How it was run: as §1

sotrastaurin = compound: CN1CCN(c2nc(C3=C(c4c[nH]c5ccccc45)C(=O)NC3=O)c3ccccc3n2)CC1 [sotrastaurin]
How it was run: as §1

[3] = compound: CNC(=O)C1=CC=CC=C1NC2=NC(=NC=C2Cl)NC3=C(C=C(C=C3)N4CCOCC4)OC
How it was run: as §1

defactinib = compound: CNC(=O)c1ccc(Nc2ncc(C(F)(F)F)c(NCc3nccnc3N(C)S(C)(=O)=O)n2)cc1 [defactinib]
How it was run: as §1

[4] = compound: CNc1nc(-c2ccc3c(N)n[nH]c3c2)cc(N2C[C@@H](C(=O)NC3CCCCC3)CC[C@H]2C)n1
How it was run: as §1

encorafenib = compound: COC(=O)N[C@@H](C)CNc1nccc(-c2cn(C(C)C)nc2-c2cc(Cl)cc(NS(C)(=O)=O)c2F)n1 [encorafenib]
How it was run: as §1

[5] = compound: COC(=O)[C@H](CCSC)NC(=O)C1=C(C=C(C=C1)NC[C@H](CS)N)C2=CC=CC=C2
How it was run: as §1

[6] = compound: COc1cc2nc(-c3cc(F)ccc3O)nc(N[C@@H]3CNC[C@H]3C(C)(C)O)c2cc1OC
How it was run: as §1

barasertib = compound: CCN(CCCOc1ccc2c(Nc3cc(CC(=O)Nc4cccc(F)c4)[nH]n3)ncnc2c1)CCOP(=O)(O)O [barasertib]
How it was run: as §1

[7] = compound: CCn1c(C(=O)N(C2CC2)C2CC2)cc2c3c(ncn3C)c(Nc3cc(C)n(C)n3)nc21
How it was run: as §1

[8] = compound: CCn1cc(-c2ccnc3[nH]c(-c4cccc(CN(C)C)c4)cc23)c(-c2ccc(NC(=O)N(C)C)cc2)n1
How it was run: as §1

[9] = compound: CN1CCC(CNc2ccc3ncc(-c4cccc(OC(F)(F)F)c4)n3n2)CC1
How it was run: as §1

alvocidib = compound: CN1CC[C@H](c2c(O)cc(O)c3c(=O)cc(-c4ccccc4Cl)oc23)[C@H](O)C1 [alvocidib]
How it was run: as §1

Tubastatin A = compound: CN1CCc2c(c3ccccc3n2Cc2ccc(C(=O)NO)cc2)C1 [Tubastatin A]
How it was run: as §1

alisertib = compound: COc1cc(Nc2ncc3c(n2)-c2ccc(Cl)cc2C(c2c(F)cccc2OC)=NC3)ccc1C(=O)O [alisertib]
How it was run: as §1

gefitinib = compound: COc1cc2ncnc(Nc3ccc(F)c(Cl)c3)c2cc1OCCCN1CCOCC1 [gefitinib]
How it was run: as §1

Measured: log2 fold change

COL12A1 (UniProt Q99715)
inactive: vemurafenib 0.239 | [1] 0.178 | [2] 0.194 | volasertib -0.139 | saracatinib 0.063 | sotrastaurin -0.233 | [3] 0.095 | defactinib -0.059 | [4] 0.531 | encorafenib 0.003 | [5] -0.092
active: [6] 1.32

DDR1 isoform 5 (UniProt Q08345)
inactive: barasertib 0.169 | [2] 0.064 | [7] 0.013 | [8] 0.043 | saracatinib -0.142 | sotrastaurin -0.019 | alvocidib -0.034 | Tubastatin A 0.052 | [4] 0.147 | encorafenib 0.044 | [5] -0.094 | alisertib 0 | gefitinib 0.046
active: [9] -0.479

DESI2 (UniProt Q9BSY9)
UniProt Q9BSY9, sequence (Q9BSY9 whole entry, looked up): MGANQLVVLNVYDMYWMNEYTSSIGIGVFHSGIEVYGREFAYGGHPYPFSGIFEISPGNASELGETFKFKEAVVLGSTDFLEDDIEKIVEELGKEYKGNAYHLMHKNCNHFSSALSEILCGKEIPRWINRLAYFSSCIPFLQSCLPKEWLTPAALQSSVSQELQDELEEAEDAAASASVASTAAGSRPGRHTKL
inactive: vemurafenib 0.064 | [2] 0.089 | [8] 0.116 | [9] -0.113 | alvocidib -0.07 | defactinib 0.016 | encorafenib -0.057 | [5] -0.014

CNOT2 (UniProt F8VRS8)
inactive: [3] 0.004

DLGAP5 isoform 3 (UniProt Q15398)
UniProt Q15398, sequence (Q15398 whole entry, looked up): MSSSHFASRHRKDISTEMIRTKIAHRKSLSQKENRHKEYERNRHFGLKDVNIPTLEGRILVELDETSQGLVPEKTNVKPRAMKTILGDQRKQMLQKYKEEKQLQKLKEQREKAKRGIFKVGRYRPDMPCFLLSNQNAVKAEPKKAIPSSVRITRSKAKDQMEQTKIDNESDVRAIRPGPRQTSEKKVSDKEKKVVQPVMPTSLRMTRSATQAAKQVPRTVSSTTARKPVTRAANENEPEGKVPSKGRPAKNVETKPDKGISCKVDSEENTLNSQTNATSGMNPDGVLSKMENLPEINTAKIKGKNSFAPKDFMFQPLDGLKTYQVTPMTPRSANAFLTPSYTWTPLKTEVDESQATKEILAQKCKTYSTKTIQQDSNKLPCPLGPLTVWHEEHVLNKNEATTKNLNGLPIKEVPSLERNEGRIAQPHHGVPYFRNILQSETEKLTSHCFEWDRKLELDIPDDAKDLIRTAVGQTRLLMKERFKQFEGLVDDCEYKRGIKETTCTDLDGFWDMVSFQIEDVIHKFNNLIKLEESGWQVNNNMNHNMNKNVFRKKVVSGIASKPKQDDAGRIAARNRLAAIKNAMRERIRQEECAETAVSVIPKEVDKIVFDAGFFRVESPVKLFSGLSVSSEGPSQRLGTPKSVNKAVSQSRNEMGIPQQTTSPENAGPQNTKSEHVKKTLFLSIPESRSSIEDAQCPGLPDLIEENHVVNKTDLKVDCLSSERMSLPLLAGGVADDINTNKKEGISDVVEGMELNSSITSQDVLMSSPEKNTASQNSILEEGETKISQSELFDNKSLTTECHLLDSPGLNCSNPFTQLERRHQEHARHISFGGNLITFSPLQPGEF
inactive: barasertib 0.281 | [8] -0.165 | [9] -0.03 | saracatinib 0.165 | alvocidib 0 | [4] -0.051

CHMP4A (UniProt H0YIN6)
inactive: [1] 0.049 | barasertib -0.012 | volasertib 0.024 | [7] -0.495 | [8] -0.274 | [9] 0.158 | saracatinib 0.201 | sotrastaurin -0.088 | alvocidib -0.197 | Tubastatin A 0.193 | [4] 0.528 | [6] 0.104

DAPK1 isoform 3 (UniProt P53355)
UniProt P53355, sequence (P53355 whole entry, looked up): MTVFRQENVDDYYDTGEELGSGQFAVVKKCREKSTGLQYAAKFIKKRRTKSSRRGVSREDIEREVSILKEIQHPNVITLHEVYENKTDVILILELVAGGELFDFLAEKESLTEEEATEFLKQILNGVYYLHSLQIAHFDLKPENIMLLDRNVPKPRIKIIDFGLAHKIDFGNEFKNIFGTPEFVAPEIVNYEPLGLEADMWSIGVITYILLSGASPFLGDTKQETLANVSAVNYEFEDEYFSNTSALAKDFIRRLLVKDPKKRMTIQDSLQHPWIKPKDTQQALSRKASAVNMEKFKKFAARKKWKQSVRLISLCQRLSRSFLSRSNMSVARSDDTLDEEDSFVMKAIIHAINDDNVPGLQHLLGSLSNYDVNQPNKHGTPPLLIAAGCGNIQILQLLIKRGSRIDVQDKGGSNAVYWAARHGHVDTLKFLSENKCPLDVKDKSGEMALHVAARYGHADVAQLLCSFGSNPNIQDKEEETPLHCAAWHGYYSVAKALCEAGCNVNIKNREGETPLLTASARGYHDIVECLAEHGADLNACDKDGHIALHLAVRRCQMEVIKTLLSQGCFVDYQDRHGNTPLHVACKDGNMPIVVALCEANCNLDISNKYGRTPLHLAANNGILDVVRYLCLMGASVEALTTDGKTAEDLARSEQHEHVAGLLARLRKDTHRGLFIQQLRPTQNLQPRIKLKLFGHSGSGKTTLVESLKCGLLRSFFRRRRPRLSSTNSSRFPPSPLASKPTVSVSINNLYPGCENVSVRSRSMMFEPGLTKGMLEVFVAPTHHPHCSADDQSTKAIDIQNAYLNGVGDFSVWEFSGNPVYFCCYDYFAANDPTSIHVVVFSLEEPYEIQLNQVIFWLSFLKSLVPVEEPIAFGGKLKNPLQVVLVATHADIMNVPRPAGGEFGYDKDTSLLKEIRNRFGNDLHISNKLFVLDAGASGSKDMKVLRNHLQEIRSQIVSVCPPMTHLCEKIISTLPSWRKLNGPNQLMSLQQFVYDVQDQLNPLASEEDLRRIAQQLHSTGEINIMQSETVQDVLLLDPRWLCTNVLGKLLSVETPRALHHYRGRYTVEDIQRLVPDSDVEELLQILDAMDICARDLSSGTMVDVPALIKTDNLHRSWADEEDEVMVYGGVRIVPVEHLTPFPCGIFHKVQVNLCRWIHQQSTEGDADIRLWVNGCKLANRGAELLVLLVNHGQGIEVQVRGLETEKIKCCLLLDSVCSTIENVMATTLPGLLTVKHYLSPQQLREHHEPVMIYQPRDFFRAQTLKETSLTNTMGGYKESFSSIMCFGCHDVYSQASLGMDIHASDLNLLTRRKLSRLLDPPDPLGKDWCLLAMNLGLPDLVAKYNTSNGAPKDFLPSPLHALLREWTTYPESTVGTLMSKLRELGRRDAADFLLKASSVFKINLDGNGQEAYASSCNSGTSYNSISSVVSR
inactive: vemurafenib 0.047 | [1] -0.203 | volasertib -0.138 | [7] 0.022 | [8] 0.138 | [9] -0.04 | saracatinib 0.022 | sotrastaurin -0.039 | alvocidib 0.085 | Tubastatin A 0.001 | [3] 0.322 | defactinib -0.109 | [4] 0.058 | alisertib 0.051 | [6] 0.063 | gefitinib 0.139

DHX32 (UniProt Q7L7V1)
inactive: vemurafenib 0.173 | [2] -0.026 | [7] -0.106 | [8] 0.137 | [9] 0.003 | sotrastaurin -0.011 | alvocidib 0.019 | Tubastatin A 0.027 | [3] 0.044 | defactinib -0.043 | encorafenib 0.062 | [5] 0.048 | alisertib 0.017 | gefitinib 0.02

CYP4V2 (UniProt Q6ZWL3)
inactive: [1] -0.021 | barasertib -0.021 | volasertib 0.05 | [7] -0.12 | saracatinib -0.076 | sotrastaurin -0.17 | Tubastatin A -0.1 | [3] -0.007 | [4] 0.045 | [6] -0.066

CXCL14 (UniProt O95715)
UniProt O95715, sequence (O95715 whole entry, looked up): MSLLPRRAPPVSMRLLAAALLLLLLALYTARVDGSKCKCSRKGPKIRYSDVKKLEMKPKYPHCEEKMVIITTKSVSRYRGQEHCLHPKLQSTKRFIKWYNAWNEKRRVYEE
inactive: vemurafenib 0.252 | barasertib 0.079 | [2] 0.189 | defactinib -0.235 | encorafenib -0.034 | [5] 0.066

CNK3/IPCEF1 isoform 2 (UniProt G9CGD6)
inactive: vemurafenib -0.062 | [2] 0.056 | [7] 0.078 | [9] 0.506 | saracatinib 0.053 | alvocidib -0.483 | Tubastatin A -0.048 | [3] -0.012 | defactinib -0.082 | [4] -0.007 | encorafenib 0.041 | [5] -0.062
active: [8] -1.81

DNA2 (UniProt P51530)
UniProt P51530, sequence (P51530 whole entry, looked up): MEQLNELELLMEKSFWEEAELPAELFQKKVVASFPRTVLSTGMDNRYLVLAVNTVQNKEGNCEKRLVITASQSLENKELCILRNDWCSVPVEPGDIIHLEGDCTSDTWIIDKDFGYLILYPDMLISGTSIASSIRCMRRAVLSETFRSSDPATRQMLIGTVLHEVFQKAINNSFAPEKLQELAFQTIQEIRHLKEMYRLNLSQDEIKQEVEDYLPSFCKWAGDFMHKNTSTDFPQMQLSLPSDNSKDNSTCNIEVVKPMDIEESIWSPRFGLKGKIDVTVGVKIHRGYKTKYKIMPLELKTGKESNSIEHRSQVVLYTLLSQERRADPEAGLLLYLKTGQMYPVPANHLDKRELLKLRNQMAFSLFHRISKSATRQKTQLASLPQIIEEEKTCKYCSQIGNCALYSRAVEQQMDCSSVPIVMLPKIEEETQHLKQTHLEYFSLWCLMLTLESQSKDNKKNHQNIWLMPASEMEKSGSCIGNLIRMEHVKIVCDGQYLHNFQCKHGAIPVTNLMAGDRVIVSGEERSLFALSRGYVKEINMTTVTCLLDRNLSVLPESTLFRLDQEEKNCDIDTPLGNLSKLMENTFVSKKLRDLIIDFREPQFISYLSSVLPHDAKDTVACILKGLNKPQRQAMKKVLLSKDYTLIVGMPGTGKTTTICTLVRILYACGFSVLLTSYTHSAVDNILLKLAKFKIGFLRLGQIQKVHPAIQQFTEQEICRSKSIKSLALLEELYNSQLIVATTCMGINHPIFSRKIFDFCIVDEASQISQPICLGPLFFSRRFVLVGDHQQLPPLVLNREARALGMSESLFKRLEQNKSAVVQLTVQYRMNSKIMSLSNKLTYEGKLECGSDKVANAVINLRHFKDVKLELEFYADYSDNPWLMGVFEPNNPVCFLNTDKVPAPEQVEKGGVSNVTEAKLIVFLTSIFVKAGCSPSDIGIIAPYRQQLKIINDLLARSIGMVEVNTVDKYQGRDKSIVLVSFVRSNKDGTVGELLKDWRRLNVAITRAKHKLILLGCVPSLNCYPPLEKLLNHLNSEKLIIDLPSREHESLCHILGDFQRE
inactive: vemurafenib -0.094 | [2] -0.053 | [7] 0.051 | [8] 0.03 | [9] 0.022 | saracatinib 0.008 | sotrastaurin 0.073 | alvocidib -0.116 | Tubastatin A -0.15 | [3] -0.009 | defactinib -0.039 | [4] -0.035 | encorafenib 0.123 | [5] -0.098 | alisertib -0.007 | gefitinib 0.036

DAZAP1 (UniProt K7EQ02)
inactive: alisertib 0.071 | gefitinib -0.084

DNM2 isoform 4 (UniProt P50570)
UniProt P50570, sequence (P50570 whole entry, looked up): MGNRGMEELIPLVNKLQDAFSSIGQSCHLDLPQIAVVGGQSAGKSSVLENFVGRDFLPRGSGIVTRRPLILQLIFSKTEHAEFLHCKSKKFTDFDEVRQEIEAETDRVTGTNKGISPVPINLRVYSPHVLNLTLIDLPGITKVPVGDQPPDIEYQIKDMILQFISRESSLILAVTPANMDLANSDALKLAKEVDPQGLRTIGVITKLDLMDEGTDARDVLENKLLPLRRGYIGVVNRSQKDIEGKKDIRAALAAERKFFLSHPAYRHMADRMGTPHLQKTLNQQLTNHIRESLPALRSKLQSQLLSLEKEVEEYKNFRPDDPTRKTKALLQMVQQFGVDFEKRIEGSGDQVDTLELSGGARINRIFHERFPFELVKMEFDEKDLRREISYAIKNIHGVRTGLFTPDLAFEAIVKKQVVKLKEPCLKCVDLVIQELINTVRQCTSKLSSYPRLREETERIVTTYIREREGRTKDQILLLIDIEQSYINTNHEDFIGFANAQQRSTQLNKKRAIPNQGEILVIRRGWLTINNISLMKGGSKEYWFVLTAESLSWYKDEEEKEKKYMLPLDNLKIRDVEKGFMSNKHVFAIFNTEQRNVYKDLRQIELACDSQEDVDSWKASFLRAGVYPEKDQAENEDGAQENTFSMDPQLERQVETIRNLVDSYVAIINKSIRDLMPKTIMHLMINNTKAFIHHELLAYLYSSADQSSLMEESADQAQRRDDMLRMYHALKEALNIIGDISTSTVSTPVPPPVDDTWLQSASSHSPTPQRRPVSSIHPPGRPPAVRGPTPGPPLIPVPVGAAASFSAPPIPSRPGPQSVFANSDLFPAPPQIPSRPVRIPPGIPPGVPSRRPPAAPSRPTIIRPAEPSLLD
inactive: [1] -0.001 | [2] -0.018 | volasertib -0.031 | [7] -0.014 | [8] -0.153 | [9] 0.021 | saracatinib -0.047 | sotrastaurin -0.031 | alvocidib -0.16 | Tubastatin A -0.095 | [3] -0.278 | [4] 0.055 | encorafenib 0.13 | [5] 0.06 | alisertib -0.007 | [6] -0.032 | gefitinib 0.029

DALRD3 (UniProt Q5D0E6)
inactive: vemurafenib -0.033 | [1] -0.025 | [2] -0.095 | volasertib -0.041 | [8] 0.003 | [9] 0.144 | alvocidib -0.016 | [3] -0.026 | defactinib 0.033 | encorafenib 0.054 | [5] -0.391 | [6] -0.004

CSNK1A1 isoform 3 (UniProt P48729)
UniProt P48729, sequence (P48729 whole entry, looked up): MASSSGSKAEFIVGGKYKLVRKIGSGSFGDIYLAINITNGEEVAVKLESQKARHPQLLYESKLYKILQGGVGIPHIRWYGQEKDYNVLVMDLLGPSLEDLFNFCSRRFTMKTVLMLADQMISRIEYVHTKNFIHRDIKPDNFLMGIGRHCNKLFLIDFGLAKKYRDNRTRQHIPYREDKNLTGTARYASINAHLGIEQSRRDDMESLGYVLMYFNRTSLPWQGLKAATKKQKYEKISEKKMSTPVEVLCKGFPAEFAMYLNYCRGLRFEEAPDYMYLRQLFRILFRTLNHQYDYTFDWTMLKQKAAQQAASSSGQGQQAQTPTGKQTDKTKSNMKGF
inactive: [7] -0.199 | saracatinib -0.175 | Tubastatin A -0.138 | [4] 0.068

CYP2S1 isoform 2 (UniProt Q96SQ9)
inactive: vemurafenib 0.062 | [1] 0.136 | [2] 0.119 | volasertib 0.038 | [7] 0.063 | saracatinib 0.017 | sotrastaurin 0.081 | Tubastatin A 0.027 | [3] -0.085 | defactinib -0.022 | [4] -0.151 | encorafenib 0.024 | [5] 0 | [6] -0.219

CPLX1 (UniProt O14810)
UniProt O14810, sequence (O14810 whole entry, looked up): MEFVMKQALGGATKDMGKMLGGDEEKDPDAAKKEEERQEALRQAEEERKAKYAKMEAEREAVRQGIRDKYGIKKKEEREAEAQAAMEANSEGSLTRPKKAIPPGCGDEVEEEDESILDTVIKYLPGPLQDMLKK
active: saracatinib 0.893
inactive: vemurafenib 0.034 | [1] 0.057 | [2] -0.026 | volasertib 0.029 | [7] -0.074 | Tubastatin A 0.04 | defactinib 0.144 | [4] -0.127 | encorafenib -0.017 | [5] -0.415 | [6] -0.005

CLIP1, A0A3B3ITA2
active: [9] 0.634
inactive: vemurafenib -0.026 | [7] -0.015 | [8] -0.515 | sotrastaurin -0.021 | alvocidib -0.036 | Tubastatin A 0.152 | defactinib -0.077
